89 compounds from PubChem BioAssay AID1645855 (Buhrlage Lab, Dana-Farber Cancer Institute and Novartis …, 2021) can be followed below.

In all, about 47,000 compounds went through this assay and about 3,100 (6.6%) were called active. Rule as the data show it: active = inhibition above about 30%; inactive = the rest. Shown is part of a subset that was picked to be rich in actives.

For the test, the target named is Ubiquitin carboxyl-terminal hydrolase 17-like protein 5 (Homo sapiens) (UniProt A8MUK1). The experiment in a line: inhibitors of human USP17 deubiquitinase (AID 1645855). The note with it: purified USP17, Ub-rhodamine cleavage fluorescence, 3 h; at 50 µM; hits give high values.
Ubiquitin carboxyl-terminal hydrolase 17-like protein 5 (Homo sapiens), sequence (A8MUK1 whole entry, looked up): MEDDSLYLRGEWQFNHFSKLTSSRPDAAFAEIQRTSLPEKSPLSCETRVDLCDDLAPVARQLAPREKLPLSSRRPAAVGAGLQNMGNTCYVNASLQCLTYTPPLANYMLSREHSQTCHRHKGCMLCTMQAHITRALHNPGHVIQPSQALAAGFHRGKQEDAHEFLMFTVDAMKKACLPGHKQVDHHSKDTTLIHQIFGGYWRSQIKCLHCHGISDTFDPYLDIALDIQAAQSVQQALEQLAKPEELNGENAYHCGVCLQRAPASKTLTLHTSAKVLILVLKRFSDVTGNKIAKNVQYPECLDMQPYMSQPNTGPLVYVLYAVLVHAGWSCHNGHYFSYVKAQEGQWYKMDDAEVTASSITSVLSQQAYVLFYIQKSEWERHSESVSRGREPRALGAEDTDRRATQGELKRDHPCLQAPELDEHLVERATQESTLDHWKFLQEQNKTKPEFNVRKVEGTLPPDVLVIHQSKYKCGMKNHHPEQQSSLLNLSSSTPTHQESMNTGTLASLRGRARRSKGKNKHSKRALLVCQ
Take `COc1ccc(C2C3=C(CC(c4ccc(Cl)cc4)CC3=O)Nc3ccccc3N2C(=O)c2ccc(Cl)c(Cl)c2)cc1` (centres undefined): the inhibition was -7.25% (inactive).
For `CN1CC2(COc3ccccc31)CN(S(=O)(=O)c1ccc3c(c1)OCO3)CCO2` (centres undefined), the inhibition was -2.79% (inactive).
The result for `COc1cccc(CC2(NC(=O)c3ccccc3)N=C3C=CC=CN3C2=O)c1OC` (centres undefined) reads 16.5% (inactive); that for `COc1ccc(-c2cc(=O)oc3c(C)c(OCc4ccccc4F)ccc23)cc1`, 49.1% (active); that for `CC(C)C(=O)Nc1nc2cc(NS(=O)(=O)c3ccccc3)ccc2s1`, 4.36% (inactive).
For the compound `Nc1nc(N)nc(CN2C(=O)NC(Cc3ccccc3)(c3ccccc3)C2=O)n1` (centres undefined), the inhibition was -1.99% (inactive).
The result for `O=C(NCc1cccnc1)[C@@H]1CC[C@@H]2[C@@H](CCN2c2ncc(F)cn2)O1` reads -63.6% (inactive).
Next, `Cc1ccc(Cc2nc(CC(=O)Nc3ccc(F)cc3F)n[nH]2)cc1`: 12.8% (inactive); `Cc1ccc(S(=O)(=O)NC2=NC(c3ccccc3)c3cc(Cl)ccc3N2)cc1` (centres undefined): 10.4% (inactive).
On to `O=C(Nc1cc(-c2ccccc2)nn1C1CCS(=O)(=O)C1)c1ccccc1F` (centres undefined), for which the inhibition is -23.8% (inactive).
The result for `Cc1ccnc(Nc2nc(-c3ccccc3)c3cc(Cl)ccc3n2)n1` reads 91.1% (active); that for `CC(=O)N1c2ccc(S(=O)(=O)NCC3CCC(C(=O)Nc4cccnc4)CC3)cc2CC1C` (centres undefined), 0.344% (inactive); that for `Cc1c(Cl)c([N+](=O)[O-])nn1CCCC(=O)NC(C)c1ccccc1` (centres undefined), -29.5% (inactive).
The result for `CC(C)NC(=O)[C@H](C)NC(=O)N1CCn2c1nc1ccccc12` reads -12.1% (inactive).
Next, `CC(C)OC(=O)c1cc2c(ccn2-c2ccc(F)cc2)n1Cc1ccccn1`: 9.79% (inactive).
Regarding `Cc1nc2ccccc2c(=O)n1CC(=O)N1CCCc2ccccc21`, the inhibition is 4.34% (inactive).
Next, `Cc1ccc(NC(=O)CCC(=O)N(c2ccccc2)c2ccccc2)cc1Cl`: 6.95% (inactive); `Cc1oc(C2CCC2)nc1C(=O)NCCc1c[nH]c2ccccc12`: 7.03% (inactive); `O=S(=O)(NCc1nc2cccnc2n1C1CC1)c1ccccc1F`: 9.68% (inactive).
Turning to `Cc1cnc(N2CCC3(CC2)[C@@H]2CN(Cc4cccnc4)C[C@@H]2C(=O)N3C)nc1`, the inhibition is -34.9% (inactive).
As to `Cc1ccc(-c2nnc(CCC(=O)O)o2)cc1`, the inhibition is -26.7% (inactive).
The result for `CC(=O)N1CCc2cc(C(O)CN3CCN(c4ccccc4)CC3)ccc21` (centres undefined) reads 47.6% (active).
Take `CC(C)=CCc1cc(O)ccc1O`: the inhibition was 4.38% (inactive).
Next, `Cc1oc(-c2ccccc2Cl)cc1C(=O)Nc1ccc(F)cc1`: -7.25% (inactive).
In the case of `NC(=O)CN1C(=O)CO[C@H]2CN(Cc3ccc(F)c(F)c3)C[C@H]21`, the inhibition is -11.3% (inactive).
Turning to `O=C(Nc1cc(Cl)ccc1F)c1cnc(-c2ccccc2)nc1-c1ccncc1`, the inhibition was -172% (inactive).
Next, `CCOc1nc(-c2ccc(Cl)cc2Cl)nc2ccccc12`: 9.99% (inactive); `COc1ccccc1Cn1cnc2c([nH]c3cc(OC)c(OC)cc32)c1=O`: 58% (active).
As for `CCC1(C)Cc2c(sc3nc(SCC(=O)NCCc4ccccc4)nc(N)c23)CO1` (centres undefined), the inhibition is -6.11% (inactive).
The result for `O=C(NCC1CC1)[C@H]1C[C@@H]2CN(S(=O)(=O)c3ccccc3)C[C@H]1O2` reads -13.7% (inactive).
The result for `CN1CCc2c(sc3nc(SCCc4ccccc4)n(-c4ccccc4)c(=O)c23)C1` reads 41.9% (active); that for `O=C(Cc1ccccc1)N1CCN(c2ccc(N3CCCC3)nn2)CC1`, 15% (inactive); that for `COc1cc(OC)cc(C(=O)Nc2cccc(CCc3nc4ccc(C)cc4[nH]3)c2)c1`, 30.4% (active).
The result for `Cc1ccc(-c2n[nH]c3c2CN(S(=O)(=O)C2CC2)CC3)cc1` reads -2.42% (inactive); that for `Cc1ccccc1NC(=O)CSc1nnc(C2CC2)n1Cc1ccccc1`, -1.39% (inactive).
For the compound `COc1cccc(NC(=O)c2nn(-c3ccc(F)cc3)c(OC)cc2=O)c1`, the inhibition was -0.739% (inactive).
In the case of `Cc1sc(NC(=O)c2ccc(S(=O)(=O)N(C)CC3CCCO3)cc2)c(C(N)=O)c1C` (centres undefined), the inhibition is 40.5% (active).
Regarding `CCCCOc1ccc(-c2nnc(-c3ccccc3Br)s2)cc1`, the inhibition was 4.93% (inactive).
Take `COC(=O)c1cccc(N(C(=O)c2cnccn2)C(C(=O)NC2CCCCC2)c2ccc(OC)c(OC)c2)c1` (centres undefined): the inhibition was -9.26% (inactive).
Consider `COc1cc(C(=O)Nc2ccc(-c3nc4cnccc4o3)cc2)cc(OC)c1OC`, for which the inhibition was -3.38% (inactive).
The result for `CCn1cc(S(=O)(=O)CC(=O)Nc2ccccc2C(F)(F)F)c2ccccc21` reads -1.62% (inactive); that for `O=c1c2[nH]c3ccc(Cl)cc3c2ncn1Cc1cccnc1`, -5.96% (inactive).
For `Cc1ccc(N2CC(c3nnc(NC(=O)CCCc4ccccc4)s3)CC2=O)cc1` (centres undefined), the inhibition was -6.98% (inactive).
For the compound `CN1CC(=O)N(C2CCCNC2)Cc2c(NC3CCc4ccccc43)ncnc21` (centres undefined), the inhibition is 50.3% (active).
Take `Cc1ccccc1Nc1nc(N)nc(CN2CCCC2c2cccn2C)n1` (centres undefined): the inhibition was -130% (inactive).
Next, `COc1cccc(CCNC(=O)Cc2cc(-c3ccc(C)cc3)on2)c1`: -2.69% (inactive); `O=C(C1CC1)N1CCc2cc(S(=O)(=O)NCCCN3CCN(Cc4ccccc4)CC3)ccc21`: -6.1% (inactive).
The result for `O=c1oc2cccnc2n1Cc1ccccc1F` reads 13% (inactive); that for `O=C(NC1CC1)c1nc(-c2ccc(-n3cccc3)cc2)no1`, 43.1% (active); that for `CCCOc1ccc(C2CN3C(=O)N(c4cccc(C(C)=O)c4)C(=O)[C@]3(C)c3[nH]c4ccccc4c32)cc1OCC` (some centres undefined), 2.94% (inactive).
The result for `Cc1cccc(NS(=O)(=O)c2ccc3nnc(C)n3c2)c1` reads 4.3% (inactive); that for `COc1ccc(OCC(=O)Nc2noc(-c3ccccc3)n2)cc1`, 23.8% (inactive); that for `CCOc1ccc(NC(=S)Nc2ccc(Cc3ccncc3)cc2)cc1`, 7.13% (inactive).
In the case of `O=C(Nc1ccc(F)cc1)C1CCCN(C(=O)c2cc(-c3ccccn3)n[nH]2)C1` (centres undefined), the inhibition is -40% (inactive).
The result for `CCC(C(=O)Nc1ccc(-c2cn3cccnc3n2)cc1)c1ccccc1` (centres undefined) reads 45.8% (active); that for `O=S(=O)(c1ccc(S(=O)(=O)N2CCN3CCCC3C2)cc1)N1CCOCC1` (centres undefined), -8.52% (inactive); that for `Cc1nn(-c2ccccc2)c2c1c(C)c(CCC(=O)N1CCN(c3ccc(F)cc3)CC1)c(=O)n2C`, 5.08% (inactive).
In the case of `Cn1c(=O)c2c(SCC(=O)N3CCC(Cc4ccccc4)CC3)nc(-c3cccs3)nc2n(C)c1=O`, the inhibition was 2.08% (inactive).
Take `O=c1ccc(-c2nc(-c3cnccn3)no2)cn1Cc1ccccc1C(F)(F)F`: the inhibition is 7.06% (inactive).
Regarding `CCN1CCN(S(=O)(=O)c2ccc3c(c2)CC(C)N3C(=O)C2CC2)CC1` (centres undefined), the inhibition is 2.74% (inactive).
As for `Cc1nn(C)cc1C(=O)Nc1cnn(C)c1C(N)=O`, the inhibition is 5.15% (inactive).
The result for `COc1ccc(C(=O)O)cc1S(=O)(=O)Nc1ccc(-c2ccccc2)cc1` reads -9.74% (inactive).
Next, `CN(CCc1ccccn1)C(=O)c1cc2c(=O)oc3ccccc3c2s1`: 14.5% (inactive).
For the compound `O=C(Cc1ccc(Cl)cc1)N1CCC2(CN(Cc3ccc(O)cc3)C2)C1`, the inhibition was -0.288% (inactive).
The result for `Cc1ccc(NC(=O)Cc2sc(Nc3ccc(C)cc3)nc2O)cc1` reads 58.2% (active); that for `COc1ccccc1CNC(=O)c1c(O)c2cccnc2n(-c2ccccc2)c1=O`, -4.34% (inactive).
On to `O=S(=O)(Nc1cccc(O)c1)c1ccc2oc3ccc(S(=O)(=O)Nc4cccc(O)c4)cc3c2c1`, for which the inhibition is 39.1% (active).
As to `COc1cnc(-c2ccccn2)nc1Sc1ccc(Cl)cc1Cl`, the inhibition is -0.938% (inactive).
For the compound `CCc1nc2ccc(C(=O)Nc3nc(-c4ccc5c(c4)CCN5C(=O)c4ccccc4C)c(C)s3)cc2nc1CC`, the inhibition is -14.3% (inactive).
The result for `Oc1cccc2nc3c(O)cccc3nc12` reads 96.1% (active); that for `N#Cc1cccc(NC(=O)C2Cc3ccccc3CN2C(=O)c2ccccc2)c1` (centres undefined), -4.46% (inactive).
`CCOc1ccc(Nc2nc(O)c(CC(=O)Nc3cccc(C)c3)s2)cc1`: the inhibition was 7.74% (inactive).
Next, `Cc1ccc2nc(CCC(=O)NCc3ccc(F)cc3F)n(C)c(=O)c2c1`: 10.9% (inactive); `O=C(Cc1c(Cl)cccc1Cl)NCc1cccc(C(F)(F)F)c1`: 34.4% (active); `Cc1noc(C)c1CC(=O)N1CCN(c2ccccc2F)CC1`: 20.5% (inactive).
Next, `CCOc1ccccc1NC(=O)Cc1cccs1`: 43.3% (active); `Cn1nccc1-c1cccc(-c2noc(-c3ccoc3)n2)c1`: -3.53% (inactive).
The result for `c1cc2c(cc1-c1nn[nH]n1)OCO2` reads -14.4% (inactive); that for `CCOC(=O)c1cc2c(ccn2-c2ccc(F)cc2)n1Cc1ncc(C)c(OC)c1C`, -32% (inactive).
With `O=C(Nc1ccccc1-c1nc2ccccc2[nH]1)c1cc(S(=O)(=O)N2CCOCC2)c(Cl)cc1Cl`, the inhibition was -21.9% (inactive).
The result for `COc1ccc(C(=O)CC(c2ccc(Cl)cc2)S(=O)(=O)c2ccccc2)cc1` (centres undefined) reads 4.59% (inactive); that for `O=C(NCCc1ccccc1)c1ccc2c(=O)n(Cc3ccco3)c(=O)n(Cc3cccc([N+](=O)[O-])c3)c2c1`, 53.8% (active); that for `O=C(Nc1ccccc1[N+](=O)[O-])N1CCN(c2ccc3nnc(-c4ccccc4)n3n2)CC1`, 12.5% (inactive).
Turning to `CCc1cccc(C)c1NC(=O)Cn1nc2ccc(C(=O)NCc3ccccc3)cn2c1=O`, the inhibition was 16.4% (inactive).
Next, `CN(c1ccccc1)c1nc(=O)n(CC(=O)Nc2ccc3c(c2)OCCO3)c2ccccc12`: 54% (active); `Cc1ccc(Nc2nc(C(=O)NCCN3CCCCC3C)cc3occc23)cc1Cl` (centres undefined): -11.2% (inactive); `O=C(N[C@@H](C(=O)O)c1ccccc1)[C@@H](Cc1ccccc1)n1c(=O)[nH]c2ccccc2c1=O`: 9.14% (inactive).
The result for `CC(C)(C)C(=O)OCc1noc(-c2ccccc2)n1` reads 16.8% (inactive).
The result for `CCc1nnc(NC(=O)c2cc(-c3ccc(C)c(C)c3O)n[nH]2)s1` reads 16.7% (inactive).

What is called inhibition is the relative decrease from the control value, in per cent.
